The source of these data is patent publication US20220289795, “EFFICIENT METHOD FOR PREPARING PPR PROTEIN AND USE OF THE SAME” (EditForce, Inc., published 2022).

The target in the assay is T1, NL_v2_PPR7 (Artificial Sequence).
T1 chain: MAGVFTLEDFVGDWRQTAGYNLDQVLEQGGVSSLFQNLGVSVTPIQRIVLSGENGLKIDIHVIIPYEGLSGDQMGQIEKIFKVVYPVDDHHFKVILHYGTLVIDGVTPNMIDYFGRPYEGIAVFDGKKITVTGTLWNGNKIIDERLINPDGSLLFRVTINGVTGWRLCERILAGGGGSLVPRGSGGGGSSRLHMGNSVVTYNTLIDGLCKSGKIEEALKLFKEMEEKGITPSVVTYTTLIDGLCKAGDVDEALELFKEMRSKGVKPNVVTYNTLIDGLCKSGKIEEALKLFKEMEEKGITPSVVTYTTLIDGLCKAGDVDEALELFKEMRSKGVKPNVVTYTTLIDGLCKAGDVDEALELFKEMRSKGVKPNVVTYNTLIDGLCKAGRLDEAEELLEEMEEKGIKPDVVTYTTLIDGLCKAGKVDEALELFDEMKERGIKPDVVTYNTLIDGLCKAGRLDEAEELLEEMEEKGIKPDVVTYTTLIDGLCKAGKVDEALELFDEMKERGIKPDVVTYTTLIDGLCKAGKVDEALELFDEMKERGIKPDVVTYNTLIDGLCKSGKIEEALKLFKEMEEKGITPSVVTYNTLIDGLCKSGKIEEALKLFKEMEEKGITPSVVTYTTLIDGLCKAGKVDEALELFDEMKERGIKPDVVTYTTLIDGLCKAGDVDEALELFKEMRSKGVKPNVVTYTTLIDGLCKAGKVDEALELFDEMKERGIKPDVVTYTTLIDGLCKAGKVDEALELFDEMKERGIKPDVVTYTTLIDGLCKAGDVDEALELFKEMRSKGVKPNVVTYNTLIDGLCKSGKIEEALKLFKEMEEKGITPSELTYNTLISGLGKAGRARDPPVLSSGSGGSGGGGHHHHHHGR
As to the kind of experiment: RPB-ELISA. The following applies: tags: N-terminal luciferase, C-terminal 6xHis; label: 5'-biotin; ssRNA. The method, then: RNA probes consisting of a designed 30-base sequence containing 18 bases of the target sequence and modified by biotinylation at the 5′ end (RNA_1, RNA_2, RNA_3, RNA_4, and RNA_5, SEQ ID NOS: 61 to 65) were synthesized (Grainer). To a streptavidin-coated plate (Thermo fisher), the 5′-end biotinylated RNA probes were added, reaction was allowed at room temperature for 30 minutes, and the plate was washed with a lysis buffer (20 mM Tris-HCl, pH 7.6, 150 mM NaCl, 5 mM MgCl₂, 0.5% NP-40, 1 mM DTT, 0.1% BSA). For background measurement, wells to which RNA was not added, but 100 μL of the lysis buffer, 1 μL of 100 mM DTT, and 1 μL of 40 unit/4 RNase inhibitor (Takara, 2313A) were added were also prepared. Then, 200 μL of a blocking buffer (20 mM Tris-HCl, pH 7.6, 150 mM NaCl, 5 mM MgCl₂, 0.5% NP-40, 1 mM DTT, 1% BSA) was added, and the plate surface was blocked at room temperature for 30 minutes. Then, 100 μL of E. coli lysate containing luciferase-fused PPR protein having a luminescence level of 1.5×10⁸ LU/μL was added to each well, and the binding reaction was allowed at room temperature for 30 minutes. The well was washed 5 times with 200 μL of a washing buffer (20 mM Tris-HCl, pH 7.6, 150 mM NaCl, 5 mM MgCl₂, 0.5% NP-40, 1 mM DTT). […] The background (luminescence signal value obtained with adding the PPR protein and without adding RNA) was subtracted from the luminescences of the samples to which a solution containing each RNA and PPR protein was added, and the obtained values were used as the binding powers between the PPR protein and RNA.
By using the v2 motif, PPR proteins for 23 kinds of target sequences (T_1 to T_3, and T_5 to T_24, SEQ ID NOS: […]) were prepared (NL_v2_PPR1 to 3, and NL_v2_PPR5 to 24, SEQ ID NOS: 56 to 58 and 70 to 88), and RPB-ELISA was used to analyze bindings of all the combinations. The experimental method was the same as that used in Example 3.
Background: An ELISA detects its analyte on a solid surface through an enzyme-linked reagent.
Take GUCAGAGGGUUCUGGAUU: the binding signal came out at 21.1 log2 luminescence.
Next, GGUGGUGAGGCCCUGGGC: 21.4 log2 luminescence; GACUCAGGAAUCGGCUCU: 20.5 log2 luminescence.
Regarding GGUUAGAGAUACAGUGUG, the binding signal came to 20.6 log2 luminescence.
